# Records with an inconclusive call do not appear. Entries that show only a call come without a potency. Calls of active or inactive are those of the source. Calls follow the shape of the dose curve; as a rule, active = well fitted inhibition curve with a large enough effect; inconclusive = small, poorly fitted or top-dose-only effect; inactive = flat fitted curve, though single readings scatter.
# Test system: CRL-7250
# Test: qHTS assay to identify novel small-molecules to repurpose for Merkel cell carcinoma treatment (AID 1296009); also: nearly all actives have a fitted effect of over 60% in size
# Details: MCC and control cell lines, CellTiter-Glo viability, 72 h; series mostly up to 92 µM
# How it was run: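 Cells exposed to NPC (8-point) and MIPE (11-point) compound dilutions for 72 hr at 37 degree celsius; viability read by CellTiter-Glo luminescence, normalized to no-cell and DMSO in-plate controls.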
SMILES,Potency,outcome
COc1cccc(-n2nc(C(=O)O)cc2-c2ccc(C3CCCCC3)c(Cl)c2)c1,inactive,–
Cc1ccc(C)c(NC(=O)CNS(=O)(=O)c2ccc3[nH]c(=O)oc3c2)c1,inactive,–
CC(C)(O)c1ccc2c(c1)ncn2-c1cccc(-c2ccccc2C#N)c1,inactive,–
CC(=O)[C@H]1CC[C@H]2[C@@H]3CC=C4C[C@@H](OS(=O)(=O)O)CC[C@]4(C)[C@H]3CC[C@]12C,inactive,–
COc1cc(O)c2c(c1Cl)CC(C)OC2=O (stereo not given),inactive,–
CNc1cc2[nH]c(=O)n(-c3ccc(NC(=O)NS(=O)(=O)c4ccc(Cl)s4)cc3)c(=O)c2cc1F,inactive,–
C=C1CC23CC(=O)C4C(CO)(CO)CCCC4(C)C2CCC1C3 (stereo not given),inactive,–
CC1(C)C[C@H](O)C[C@@]2(C)[C@H]1[C@H](O)C=C1COC(=O)[C@@]12O,inactive,–
COC(=O)C1=COC(OC2OC(CO)C(O)C(O)C2O)C2C(C)CC(=O)C12O (stereo not given),inactive,–
CC1OC(O[C@H]2[C@@H](O)C[C@@]3(C)C([C@H](O)C[C@]4(C)C3CC=C3C5CC(C)(C)CC[C@]5(C(=O)OC5OC(CO)C(O)C(O)C5OC5OCC(OC6OCC(OC7OCC(O)C(O)C7O)C(O)C6O)C(OC6OCC(O)(CO)C6O)C5O)CC[C@]34C)[C@]2(C)CO)C(O)C(O)C1O (stereo not given in full),–,inactive [at 9.27 µM]
Nc1ncnc2c1ncn2CCNCCCCCO,inactive,–
Cc1ccc(Cc2c(C)nc3nc(SCC(=O)NCCN4CCNCC4)nn3c2C)cc1,inactive,–
COc1ccc(NC(=O)C2C[C@H](C)CC[C@H]2C(C)C)cc1 (stereo not given in full),inactive,–
C[C@@H]1CC[C@]2(C(=O)O[C@@H]3O[C@H](CO)[C@@H](O)[C@H](O)[C@H]3O)CC[C@]3(C)C(=CCC4[C@@]5(C)C[C@@H](O)[C@H](O)C(C)(C)C5CC[C@]43C)C2[C@]1(C)O (stereo not given in full),inactive,–
Nc1ncnc2c1ncn2[C@H]1O[C@@H](C(=O)N2CCN(CC(=O)Nc3cccc4c3CNC4=O)CC2)[C@H](O)[C@@H]1O,inactive,–
CC(C)(O)C1OC1C1=CC(=O)C2(C)OC2C1O (stereo not given),inactive,–
C[C@@H]1O[C@@H](O[C@H]2[C@H](O[C@H]3[C@H](O[C@H]4CC[C@@]5(C=O)C(CC[C@]6(C)C5CC=C5C7CC(C)(C)C[C@@H](O)[C@]7(C)CC[C@]56C)C4(C)C)O[C@H](C(=O)O)[C@@H](O)[C@@H]3O)OC[C@@H](O)[C@@H]2O)[C@H](O)[C@H](O)[C@H]1O (stereo not given in full),–,inactive [at 9.27 µM]
C/C(=C\CCC1(C)C2CC3C(C2)C31C)C(=O)O (stereo not given),inactive,–
CC1OC(OC2C(OC3C(O[C@H]4CC[C@@]5(C)C(CC[C@]6(C)C5CC=C5C7CC(C)(C)CC(O)[C@]7(C)CC[C@]56C)C4(C)C)OC(C(=O)O)C(O)C3O)OCC(O)C2O)C(O)C(O)C1O (stereo not given in full),–,inactive [at 9.27 µM]
C=CC1(C)CC2CCC3C(C)(C(=O)O)CCCC3(C)C2=CC1=O (stereo not given),inactive,–
CC(CC12CCCN1C(=O)C1CCCN1C2=O)OC(N)=O (stereo not given),inactive,–
C[C@@H]1O[C@@H](O[C@H]2[C@H](O[C@H]3CC[C@@]4(C)C(CC[C@]5(C)C4CC=C4C6CC(C)(C)CC[C@]6(C(=O)O[C@@H]6O[C@H](CO[C@@H]7O[C@H](CO)[C@@H](O[C@@H]8O[C@@H](C)[C@H](O)[C@@H](O)[C@H]8O)[C@H](O)[C@H]7O)[C@@H](O)[C@H](O)[C@H]6O)CC[C@]45C)[C@]3(C)CO)OC[C@H](O)[C@@H]2O)[C@H](O)[C@H](O)[C@H]1O (stereo not given in full),–,inactive [at 9.27 µM]
CC(=O)/C=C/C1(O)C(C)CC(O[C@@H]2O[C@H](CO)[C@@H](O)[C@H](O)[C@H]2O)CC1(C)C (stereo not given in full),inactive,–
CCN(CCN(C)C)C(=O)CNCc1cc(C(N)=O)ccn1,inactive,–
C/C=C1/[C@H](O[C@@H]2O[C@H](CO)[C@@H](O)[C@H](O)[C@H]2O)OC=C(C(=O)OC)[C@H]1CC(=O)O[C@@H]1O[C@H](CO)[C@@H](O)[C@H](O)[C@H]1O,inactive,–
C=C1C(=O)OC2C1C(O)CC1(C)C(O)CCC(C=O)C21 (stereo not given),inactive,–
C=C(C(=O)O)[C@@H]1CC[C@@]2(C)CC[C@H](O)[C@@]2(C(C)=O)C1,inactive,–
N[C@@H](CCNCc1ccc(Cl)cc1)C(=O)N1CCCCC1,inactive,–
Cc1ccc(Nc2nnc(-c3ccc([N+](=O)[O-])cc3)o2)cc1Cl,inactive,–
COc1cc(C(CO)C(OC2OC(CO)C(O)C(O)C2O)c2ccc(O)c(OC)c2)ccc1O (stereo not given),inactive,–

# Source: PubChem BioAssay (NCATS)
